About 83,000 compounds went through this panel and 20% of them were active in at least one assay; those are over-represented in the sample as a whole.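 Assay: single dose, 48 h. Readout: percent growth (0 = no net growth; negative = cell death). Active: <10.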 Unmarked numbers belong to inactive results. Activity calls are given as the source filed them.

Among the test systems are T-47D breast; BT-549 breast; MDA-MB-435 melanoma; SW-620 colon; HCT-116 colon; HCC-2998 colon; KM12 colon; MCF7 breast.
Holding throughout (experiment): NCI-60 one-dose screen, 48 h (100 = growth as untreated, 0 = no growth, -100 = all killed)
Holding throughout (conditions): 10 µM unless noted

As to `COc1nc2ccccc2cc1-c1nc2c(cnn2-c2ccccc2)c(=O)[nH]1`, the growth was 50.1% with T-47D breast; 38.5% in the assay on BT-549 breast; -20.9% (active) in the assay on MDA-MB-435 melanoma; 20.8% in the assay on SW-620 colon; 42.1% with HCT-116 colon; 73.3% with HCC-2998 colon. Further, the growth in the assay on KM12 colon was 29%.
For `Cc1ccc(C(=O)N/N=C/c2cccc(Oc3ccccc3)c2)cn1`, the growth was 66.3% with T-47D breast; 38.1% with BT-549 breast; -48% (active) in the assay with MDA-MB-435 melanoma; 29.3% in the assay on SW-620 colon; 32.8% in the assay with HCT-116 colon; 55.4% with HCC-2998 colon. In the assay on KM12 colon, the growth is 22.8%.
Turning to `COc1ccc(S(=O)(=O)n2cc(C3OC(c4cc(OC)c(OC)c(OC)c4)=NN3C(C)=O)c3ccccc32)cc1OC` (stereo unspecified), the growth in the assay on T-47D breast is 54.7%; in the assay with BT-549 breast, 51.8%; in the assay on MDA-MB-435 melanoma, 95.4%; in the assay with SW-620 colon, 97.9%; in the assay on HCT-116 colon it was 67.7%; with HCC-2998 colon it was 105%. Besides, in the assay with KM12 colon, the growth was 137%.
Take `CC1=C(SCCC(=O)OC(C[Se]C2=C(C)C(=O)c3ccccc3C2=O)C(=O)NC(C)(C)C)C(=O)c2ccccc2C1=O` (stereo unspecified): the growth is -52.9% (active) in the assay with T-47D breast; -96.2% (active) with BT-549 breast; -86.8% (active) in the assay on MDA-MB-435 melanoma; -80% (active) in the assay with SW-620 colon; -70.9% (active) in the assay with HCT-116 colon; -82.8% (active) with HCC-2998 colon. Besides, in the assay on KM12 colon, the growth is -94.6% (active).
`N[C@@H](Cc1ccccc1)[C@@H](O)C(=O)NCc1ccc(F)cc1`: the growth in the assay with T-47D breast was 113%; with BT-549 breast, 105%; in the assay with MDA-MB-435 melanoma, 101%; in the assay with SW-620 colon it was 103%; in the assay with HCT-116 colon, 96.1%; with HCC-2998 colon, 113%. Moreover, the growth in the assay on KM12 colon was 102%.
For the molecule `COc1ccc(/C=N/Nc2cc(=O)[nH]c3ccc(Cl)cc23)cc1`, the growth was 42.4% with T-47D breast; 32.1% in the assay on BT-549 breast; 43.2% with MDA-MB-435 melanoma; 37.9% in the assay with SW-620 colon; 8.92% (active) in the assay on HCT-116 colon; 88.8% with HCC-2998 colon. Moreover, the growth with KM12 colon is 46.6%.
With `CCCCCCNC(=O)Oc1ccc(/C(=C(\C)c2ccc(OC)cc2)c2ccc(OCCN3CCCCC3)cc2)cc1`, the growth in the assay on T-47D breast was 48%; in the assay on BT-549 breast, 70.4%; in the assay with MDA-MB-435 melanoma it was 66.7%; in the assay with SW-620 colon it was 55.3%; in the assay on HCT-116 colon, 34.5%; in the assay on HCC-2998 colon, 80.6%. For the same molecule, the growth with KM12 colon was 43.5%.
With `c1ccc(Nc2cc(-c3cccnc3)[nH]n2)cc1`, the growth with T-47D breast is 99.5%; in the assay with BT-549 breast, 99.4%; in the assay on MDA-MB-435 melanoma, 101%; with MCF7 breast it was 88.9%; with HCT-116 colon it was 105%; with HCC-2998 colon, 104%. In addition, the growth in the assay with KM12 colon was 96.3%.
Consider `Cc1cc(N2CCCC2)nc(N(CCCNc2ccnc3cc(Cl)ccc23)Cc2ccccn2)n1`, for which the growth with T-47D breast was 68.6%; in the assay on BT-549 breast, 64.9%; with MDA-MB-435 melanoma, 19.1%; in the assay with SW-620 colon, 44.5%; with HCT-116 colon, 16.3%; in the assay with HCC-2998 colon, 79.5%. Moreover, in the assay with KM12 colon, the growth was 63.8%.
Regarding `O=C1CSC(c2c(Cl)cccc2Cl)N1c1nc(Cl)cc(=O)[nH]1` (stereo unspecified), the growth in the assay on T-47D breast was 104%; in the assay with BT-549 breast, 228%; in the assay on MDA-MB-435 melanoma it was 111%; with SW-620 colon, 102%; in the assay on HCT-116 colon, 103%; with HCC-2998 colon, 102%. The growth in the assay with KM12 colon was 112%.
Take `c1cc2nc(-c3cn[nH]c3)c3c(c2cc1-c1cn[nH]c1)C1CCC3C1` (stereo unspecified): the growth is 37.6% with T-47D breast; 62% in the assay on BT-549 breast; 75.3% in the assay on MDA-MB-435 melanoma; 49.2% in the assay with MCF7 breast; 61.5% with HCT-116 colon; 84.5% in the assay on HCC-2998 colon. Also, the growth in the assay on KM12 colon is 37.8%.
`COc1ccc(CNC(=O)C(=O)[C@H](Cc2ccccc2)NC(=O)c2[nH]c3ccccc3c(=O)c2C)cc1`: the growth was 101% in the assay with T-47D breast; 115% in the assay on BT-549 breast; 100% with MDA-MB-435 melanoma; 97.3% in the assay on SW-620 colon; 101% in the assay with HCT-116 colon; 110% in the assay on HCC-2998 colon. Besides, the growth in the assay on KM12 colon was 101%.
Turning to `O=C1c2cccc3cccc(c23)C(=O)N1Nc1nc(NC2CCCCC2)nc(N2CCOCC2)n1`, the growth in the assay on T-47D breast was 88.4%; in the assay on BT-549 breast it was 110%; in the assay on MDA-MB-435 melanoma it was 103%; in the assay with SW-620 colon it was 98.1%; in the assay on HCT-116 colon, 93.6%; in the assay on HCC-2998 colon, 111%. Further, the growth in the assay with KM12 colon was 98.9%.
On to `CC1(C)C2CC1C1(/C=N\Nc3ccccc3)C(C2)C(C#N)(C#N)C1(C#N)C#N` (stereo unspecified), for which the growth in the assay with T-47D breast was 72.6%; in the assay with BT-549 breast it was 107%; in the assay on MDA-MB-435 melanoma, 104%; with SW-620 colon it was 101%; with HCT-116 colon, 83.9%; with HCC-2998 colon, 94.6%. For the same molecule, in the assay on KM12 colon, the growth was 81.3%.
Take `CCN(CC)CCNC(=O)c1cn2ncnc(Oc3ccc(NC(=O)Nc4ccc(Cl)c(C(F)(F)F)c4)cc3)c2c1C`: the growth is -64.3% (active) in the assay on T-47D breast; -32.5% (active) in the assay with BT-549 breast; -81.4% (active) with MDA-MB-435 melanoma; -85.6% (active) with SW-620 colon; -95.3% (active) in the assay on HCT-116 colon; -95.8% (active) in the assay on HCC-2998 colon. In the assay with KM12 colon, the growth is -80.4% (active).
Consider `COc1ccc(C2NC(=O)C(C#N)c3c2sc2c(F)cccc32)c(OC)c1` (stereo unspecified), for which the growth with T-47D breast was 61.7%; in the assay with BT-549 breast, 72.1%; with MDA-MB-435 melanoma, -28.7% (active); with MCF7 breast it was 24.5%; in the assay on HCT-116 colon, 23.8%; in the assay with HCC-2998 colon it was 88.3%. In addition, the growth with KM12 colon was 32%.
Take `COc1ccc(-c2csc(NC(=O)N3CCN(c4cc5c(cc4F)c(=O)c(C(=O)O)cn5C4CC4)CC3)n2)cc1`: the growth in the assay on T-47D breast is 5.11% (active); with BT-549 breast, -13.5% (active); in the assay on MDA-MB-435 melanoma, 3.67% (active); in the assay on MCF7 breast, 3.38% (active); in the assay on HCT-116 colon it was 5.37% (active); in the assay with HCC-2998 colon, 31%. Also, the growth with KM12 colon was 3.67% (active).
With `Cc1cc(C)c(-c2c(N)cc(Br)cc2Br)c(N)c1`, the growth in the assay with T-47D breast was 54.6%; in the assay with BT-549 breast, 69.6%; in the assay with MDA-MB-435 melanoma it was -25.8% (active); in the assay with SW-620 colon, 48.5%; in the assay on HCT-116 colon, 23.5%; with HCC-2998 colon it was 75.1%. Further, the growth in the assay with KM12 colon was 40.5%.
`Cc1nc(/N=C(\N)NC(=O)Nc2ccccc2Cl)sc1C`: the growth with T-47D breast is 34.7%; in the assay on BT-549 breast, 69.3%; with MDA-MB-435 melanoma it was -25.6% (active); with MCF7 breast, 23.6%; with HCT-116 colon, 28.5%; in the assay with HCC-2998 colon, 33.4%. The growth in the assay with KM12 colon was 40.3%.
As to `CC(=O)OC[C@H]1OC(Sc2sc(C(=O)c3ccc(Cl)cc3)c(N)c2-c2nc3ccccc3s2)[C@H](OC(C)=O)[C@@H](OC(C)=O)[C@@H]1OC(C)=O` (stereo partly specified), the growth was 89.5% in the assay on T-47D breast; 98.5% in the assay with BT-549 breast; 96.5% in the assay on MDA-MB-435 melanoma; 82.1% with MCF7 breast; 50.8% in the assay with HCT-116 colon; 109% with HCC-2998 colon. Further, in the assay on KM12 colon, the growth is 89.3%.
As for `Cc1ccc2sc3c(NCCCN)nc4ccccc4c3c(=O)c2c1`, the growth with T-47D breast is 54.6%; in the assay on BT-549 breast, 96.8%; in the assay on MDA-MB-435 melanoma, -71.7% (active); in the assay with SW-620 colon, -79.7% (active); in the assay with HCT-116 colon, -53.2% (active); in the assay on HCC-2998 colon it was -86.1% (active). In addition, the growth in the assay with KM12 colon was -74.6% (active).
`Brc1c[n+](Cc2ccc3ccccc3c2)cn1Cc1ccc2ccccc2c1`: the growth is 6.91% (active) in the assay on T-47D breast; -12.1% (active) in the assay with BT-549 breast; -32.1% (active) in the assay on MDA-MB-435 melanoma; 37.7% in the assay on SW-620 colon; 17% in the assay with HCT-116 colon; -73.5% (active) with KM12 colon.
Turning to `O=C(N/N=C/c1c(Cl)cccc1Cl)c1ccc(C(F)(F)F)nc1Nc1cccc(C(F)(F)F)c1`, the growth with T-47D breast was -9.07% (active); with BT-549 breast it was -5.79% (active); in the assay on MDA-MB-435 melanoma it was 24.2%; in the assay with SW-620 colon, 7.71% (active); with HCT-116 colon it was -19.6% (active); with HCC-2998 colon, -29.2% (active). Besides, the growth in the assay on KM12 colon was 8.17% (active).
Consider `Fc1cc2c(cc1Cl)N(c1ncnc3ccc(-c4cnc5cnccn45)cc13)CC2`, for which the growth in the assay on T-47D breast is 74.9%; in the assay with BT-549 breast it was 83.7%; in the assay on MDA-MB-435 melanoma, 101%; with SW-620 colon, 101%; in the assay on HCT-116 colon it was 83.5%; in the assay with HCC-2998 colon, 90.6%. The growth with KM12 colon was 98.1%.
As to `COc1cc(C(=O)/C=C/c2c(Cl)nc3sccn23)cc(OC)c1OC`, the growth in the assay on T-47D breast was 81.3%; in the assay on BT-549 breast, 81.3%; in the assay on MDA-MB-435 melanoma it was 72.5%; with MCF7 breast it was 54.8%; in the assay with HCT-116 colon it was 52.3%; with HCC-2998 colon it was 104%. Also, in the assay with KM12 colon, the growth is 56.7%.
For the molecule `NC1CCN(c2nc(Nc3cccc(C(F)(F)F)c3)c3c(=O)[nH]ccc3n2)CC1`, the growth was -73.2% (active) with T-47D breast; -91.8% (active) in the assay on BT-549 breast; -74.2% (active) with MDA-MB-435 melanoma; -85.8% (active) in the assay on MCF7 breast; -99.5% (active) with HCT-116 colon; -85.8% (active) in the assay with HCC-2998 colon. Besides, the growth in the assay with KM12 colon is -67.1% (active).

The record behind these values is PubChem BioAssay (NCI).
